PubChem BioAssay (NCATS)
Results filed as inconclusive are left out. The source made the active and inactive calls. Unless noted, the call rests on the fitted dose curve.

Legend:
[1] = target: Estrogen receptor (Homo sapiens) (UniProt P03372); assay: qHTS assay for small molecule antagonists of estrogen receptor alpha signaling (AID 588513; active means well fitted curve in the direction sought with a large enough effect in the signal ratio, with a control signal flat, not every such curve was filed as active; the % refers to the signal ratio; further: on the % scale 0 is the no-effect control and ±100 the full control effect)
Method in brief: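 ER-alpha-UAS-bla GripTite HEK 293 cells in medium with 2% charcoal/dextran-treated FBS were preincubated 4 h at 37 C, dosed with compound (1:2 titration), stimulated with 0.5nM 17-beta-estradiol for 18 h, then read by CCF4 beta-lactamase fluorescence.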

[2] = target: Estrogen receptor (Homo sapiens) (UniProt P03372); assay: qHTS assay for small molecule agonists of estrogen receptor alpha signaling (AID 588514);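 further: 0% = vehicle only and 100% = reference agonist; nearly all actives have a fitted effect of over 70% in size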
Method in brief: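 Efficacy is expressed against 20 nM 17-beta-estradiol (100%) and DMSO basal (0%); EC50 from Hill equation. Assay: beta-lactamase reporter in ER-alpha-UAS-bla HEK 293 cells, 18 h compound incubation, CCF4 detection.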

[3] = qHTS assay for small molecule antagonists of peroxisome proliferator-activated receptor delta signaling (AID 588535); settings: HEK293T PPARd-UAS-bla, beta-lactamase FRET ratio, 18 h; 460 nm channel;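 further: cells co-treated with a PPAR-delta agonist as stimulator during compound exposure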
Method in brief: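 Titrations were run on PPAR-delta-UAS-bla HEK293T cells in charcoal/dextran-stripped serum, incubated 18 h at 37 C. CCF4 fluorescence (460/530 nm) after 2 h RT; Hill equation yields IC50 and maximal response.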

[4] = target: Vitamin D3 receptor (Homo sapiens) (UniProt P11473); assay: qHTS assay for small molecule antagonists of vitamin D receptor signaling (AID 588541);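 further: receptor activated by calcitriol during compound treatment; series mostly up to about 77 µM; on the % scale 0 is the no-effect control and ±100 the full control effect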
Method in brief: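 Antagonist-mode beta-lactamase reporter assay: HEK293T VDR-UAS-bla cells were exposed to titrated compound alongside 1-alpha,25-dihydroxyvitamin D3 at 3 nM final for 16 h. Values were normalized to the 50 nM agonist control and DMSO basal, with IC50 and efficacy from Hill equation fits.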

[5] = target: Vitamin D3 receptor (Homo sapiens) (UniProt P11473); assay: qHTS assay for small molecule agonists of vitamin D receptor signaling (AID 588543);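 further: 0% = DMSO basal and 100% = reference agonist control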
Method in brief: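 GeneBLAzer VDR-UAS-bla HEK293T cells in 2% charcoal-stripped FBS medium were dosed with compound titrations for 16 h at 37 °C; CCF4 β-lactamase readout (405 nm ex, 460/530 nm em). EC50 and efficacy from Hill fits, normalized to 50 nM calcitriol (100%) and DMSO (0%).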

[6] = qHTS assay for small molecule agonists of retinoid X receptor alpha signaling (AID 588544); settings: HEK293T RXRa-UAS-bla, beta-lactamase reporter, 18 h; 530 nm emission;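 on activation: 0% = DMSO basal wells and 100% = reference agonist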
[7] = target: Retinoic acid receptor RXR-alpha (Homo sapiens) (UniProt P19793); assay: as above
[8] = target: Thyroid hormone receptor beta (Homo sapiens) (UniProt P10828); assay: qHTS assay for small molecule agonists of thyroid hormone receptor beta signaling (AID 588545);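 further: 0% = DMSO only and 100% = 10 nM T3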
Method in brief: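 Stimulation of a TR-driven beta-lactamase reporter was quantified in GripTite HEK 293 cells. Compound series ran for 18 hrs; curves were normalized to T3 and DMSO controls and fitted to yield EC50.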

[9] = qHTS assay for small molecule antagonists of retinoid X receptor alpha signaling (AID 588546; active means well fitted inhibition curve with a large enough effect in the signal ratio, with a control signal flat, not every such curve was filed as active; the % refers to the signal ratio;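 further: cells stimulated with 9-cis-retinoic acid as agonist; on the % scale 0 is the no-effect control and ±100 the full control effect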); settings: HEK293T RXRa-UAS-bla, beta-lactamase ratio, antagonist mode; measured here: W530 green channel, cytotoxicity proxy
Method in brief: (§1)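 Beta-lactamase reporter inhibition, read as CCF4 fluorescence ratio (ex 405, em 460/530 nm) after 2 h at RT. HEK293T UAS-bla cells, 2500/well, were stimulated with 9-cis-RA at 500 or 100 nM final alongside test compound for 18 h at 37 C.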

[10] = target: Retinoic acid receptor RXR-alpha (Homo sapiens) (UniProt P19793); assay: as above; settings: HEK293T RXRa-UAS-bla, beta-lactamase ratio, antagonist mode
Method in brief: as §1

[11] = target: Thyroid hormone receptor beta (Homo sapiens) (UniProt P10828); assay: qHTS assay for small molecule antagonists of thyroid hormone receptor beta signaling (AID 588547; active means well fitted inhibition curve with a large enough effect in the signal ratio, with a control signal flat, not every such curve was filed as active; the % refers to the signal ratio;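 further: cells stimulated with 0.4 nM T3 agonist during compound exposure; series mostly up to about 77 µM; on the % scale 0 is the no-effect control and ±100 the full control effect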); settings: TR-UAS-bla HEK293, beta-lactamase ratio, antagonist mode, 18 h
Method in brief: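 Inhibition of T3-driven (0.4nM final) beta-lactamase reporter activity was measured over 0.59 nM to 92 uM compound after 18 h at 37 C. The cells were GripTite HEK293 TR-UAS-bla in charcoal/dextran-stripped serum, with CCF4 ratio read-out and IC50 from Hill fits.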

[12] = qHTS assay for small molecule activators of the p53 signaling pathway (AID 651743; active means well fitted activation curve with a large enough effect in the signal ratio, not every such curve was filed as active; the % refers to the signal ratio; further: series mostly up to about 92 µM; % of control where 0% means no effect); settings: HCT-116 p53RE-bla, beta-lactamase FRET ratio, 16 h; activation: stronger effect = higher value
Method in brief: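 After 16 hours compound treatment at 37 C, HCT-116 cells stably expressing p53RE-driven beta-lactamase were loaded with LiveBLAzer B/G FRET substrate for 2 hours at room temperature. Fluorescence intensity served as the p53 activation read-out.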

[13] = qHTS assay for environmental chemicals that activate the Aryl hydrocarbon Receptor (AhR) signaling pathway (AID 651777; active means well fitted curve in the direction sought with a large enough effect; an effect the other way counts as inactive or inconclusive; further: % of control where 0% means no effect; nearly all actives have a fitted effect of over 15% in size); settings: 1A2-DRE human hepatoma cells, luciferase, 24 h; activation: stronger effect = higher value
Method in brief: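 AhR activation is scored as a rise in luciferase from a stable DRE–CYP1A2 promoter construct in human hepatoma cells. Treatment lasts 24 hr at 37 C; detection uses One-Glo after 30 min at room temperature.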

[14] = target: Peroxisome proliferator-activated receptor alpha (Homo sapiens) (UniProt Q07869); assay: qHTS assay for small molecule agonists of the peroxisome proliferator-activated receptor alpha (PPARalpha) signaling pathway (AID 651778; active means well fitted curve in the direction sought with a large enough effect; an effect the other way counts as inactive or inconclusive; further: % of control where 0% means no effect); settings: PathHunter PPARalpha complementation, chemiluminescence, 6 h; max response: stronger effect = higher value
Method in brief: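 Chemiluminescence from complemented enzyme reported PPARalpha activation in cells after 6 hr of compound treatment at 37 C. The detection reagent was incubated for 60 min at room temperature, and compounds were scored as agonists.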

[15] = qHTS assay for small molecule agonists of the antioxidant response element (ARE) signaling pathway measured by Nrf2-dependant transcriptional activity (AID 720636; active means well fitted curve in the direction sought with a large enough effect in the repeat runs; an effect the other way counts as inactive or inconclusive;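 further: HepG2 cells with an ARE-driven luciferase reporter; % of control where 0% means no effect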)
Method in brief: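 First, ARE-luc HepG2 cells attached for 6 hr at 37 C in 1% dialyzed FBS medium. Next, compound or DMSO was added and incubated 16 hr. Finally, ONE-Glo reagent was added and luminescence measured after 30 min.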

[16] = qHTS assay for small molecule agonists of the antioxidant response element (ARE) signaling pathway measured by Nrf2-dependant transcriptional activity - cell viability counter screen (AID 720653; active means well fitted curve in the direction sought with a large enough effect in the repeat runs; an effect the other way counts as inactive or inconclusive; further: on the % scale 0 is the no-effect control and ±100 the full control effect); settings: ARE-bla HepG2 viability, CellTiter-Glo ATP luminescence, 16 h; max response: stronger effect = lower value
Method in brief: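 Cytotoxicity counter screen: intracellular ATP quantified by CellTiter-Glo luminescence in the same ARE-bla HepG2 plates, after 16 h compound exposure and a 2 h beta-lactamase substrate step.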

[17] = qHTS assay for cell viability of HEK293 cells (AID 743288; active means well fitted curve in the direction sought with a large enough effect; an effect the other way counts as inactive or inconclusive; further: on the % scale 0 is the no-effect control and ±100 the full control effect; nearly all actives have a fitted effect of over 50% in size); settings: ATP luminescence (CellTiter-Glo), 18 h; max response: stronger effect = lower value
Method in brief: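 After 18 h compound exposure at 37 C, parental HEK293 cells (2,000/well) are lysed with CellTiter-Glo and luminescence is read following 30 min at room temperature.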

[18] = qHTS assay for cell viability of the p53RE-bla HCT-116 cell line (AID 743292; active means well fitted curve in the direction sought with a large enough effect; an effect the other way counts as inactive or inconclusive; further: on the % scale 0 is the no-effect control and ±100 the full control effect; nearly all actives have a fitted effect of over 55% in size)
Method in brief: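 Quantitative high-throughput format: compounds in DMSO were pinned onto p53RE-bla HCT-116 cells (4,000/well) and incubated 16 h at 37 C. Total intracellular ATP, read by CellTiter-Glo luminescence, reflects viable cell number.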

[19] = target: Nuclear receptor subfamily 1 group I member 2 (Rattus norvegicus) (UniProt Q9R1A7); assay: qHTS assay for small molecule activators of the rat pregnane X receptor (rPXR) signaling pathway (AID 651751; call rule not given here; further: 0% is about no effect); settings: rPXR reporter cells, luciferase (One-Glo), 24 h
[20] = qHTS assay for small molecule activators of the human pregnane X receptor (PXR) signaling pathway (AID 720659; call rule not given here; further: 0% is about no effect)

Sequence of Peroxisome proliferator-activated receptor alpha (Homo sapiens) (Q07869 whole entry, looked up): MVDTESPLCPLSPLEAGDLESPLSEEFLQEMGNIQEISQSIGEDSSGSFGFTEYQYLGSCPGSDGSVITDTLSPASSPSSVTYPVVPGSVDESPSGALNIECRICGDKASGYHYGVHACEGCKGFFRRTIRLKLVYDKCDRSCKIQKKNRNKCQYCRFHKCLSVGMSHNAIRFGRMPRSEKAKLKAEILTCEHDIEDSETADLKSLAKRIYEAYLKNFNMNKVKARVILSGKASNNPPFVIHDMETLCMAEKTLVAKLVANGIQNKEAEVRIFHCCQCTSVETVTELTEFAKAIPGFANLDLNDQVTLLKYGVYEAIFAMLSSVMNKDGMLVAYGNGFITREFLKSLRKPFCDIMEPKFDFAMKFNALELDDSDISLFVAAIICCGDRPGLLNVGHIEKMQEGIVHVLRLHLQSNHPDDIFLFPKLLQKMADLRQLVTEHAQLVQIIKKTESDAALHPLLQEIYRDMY
Sequence of Retinoic acid receptor RXR-alpha (Homo sapiens) (P19793 whole entry, looked up): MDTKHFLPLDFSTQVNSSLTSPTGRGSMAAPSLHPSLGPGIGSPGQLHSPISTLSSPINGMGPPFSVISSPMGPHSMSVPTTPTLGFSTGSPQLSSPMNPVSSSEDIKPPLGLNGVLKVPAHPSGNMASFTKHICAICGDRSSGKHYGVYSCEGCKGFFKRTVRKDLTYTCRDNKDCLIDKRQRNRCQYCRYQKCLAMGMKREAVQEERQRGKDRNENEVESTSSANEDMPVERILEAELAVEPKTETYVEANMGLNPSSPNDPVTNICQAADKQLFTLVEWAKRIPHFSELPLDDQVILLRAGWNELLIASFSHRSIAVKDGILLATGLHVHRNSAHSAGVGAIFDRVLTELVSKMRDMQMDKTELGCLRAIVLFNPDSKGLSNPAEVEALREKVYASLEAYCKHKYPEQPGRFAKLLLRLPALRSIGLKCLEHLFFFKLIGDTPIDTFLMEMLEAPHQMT
Sequence of Nuclear receptor subfamily 1 group I member 2 (Rattus norvegicus) (Q9R1A7 whole entry, looked up): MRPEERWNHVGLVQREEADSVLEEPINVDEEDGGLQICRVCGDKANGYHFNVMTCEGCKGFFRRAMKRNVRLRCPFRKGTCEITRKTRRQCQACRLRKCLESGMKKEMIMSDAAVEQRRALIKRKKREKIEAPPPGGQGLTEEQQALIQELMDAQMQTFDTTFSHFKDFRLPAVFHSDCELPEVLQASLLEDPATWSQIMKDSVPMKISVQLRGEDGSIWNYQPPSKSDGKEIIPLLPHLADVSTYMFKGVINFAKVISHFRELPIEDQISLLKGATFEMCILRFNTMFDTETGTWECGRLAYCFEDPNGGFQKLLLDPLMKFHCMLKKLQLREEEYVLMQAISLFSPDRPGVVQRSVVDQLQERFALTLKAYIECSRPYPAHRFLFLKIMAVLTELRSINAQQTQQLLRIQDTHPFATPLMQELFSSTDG
Sequence of Vitamin D3 receptor (Homo sapiens) (P11473 whole entry, looked up): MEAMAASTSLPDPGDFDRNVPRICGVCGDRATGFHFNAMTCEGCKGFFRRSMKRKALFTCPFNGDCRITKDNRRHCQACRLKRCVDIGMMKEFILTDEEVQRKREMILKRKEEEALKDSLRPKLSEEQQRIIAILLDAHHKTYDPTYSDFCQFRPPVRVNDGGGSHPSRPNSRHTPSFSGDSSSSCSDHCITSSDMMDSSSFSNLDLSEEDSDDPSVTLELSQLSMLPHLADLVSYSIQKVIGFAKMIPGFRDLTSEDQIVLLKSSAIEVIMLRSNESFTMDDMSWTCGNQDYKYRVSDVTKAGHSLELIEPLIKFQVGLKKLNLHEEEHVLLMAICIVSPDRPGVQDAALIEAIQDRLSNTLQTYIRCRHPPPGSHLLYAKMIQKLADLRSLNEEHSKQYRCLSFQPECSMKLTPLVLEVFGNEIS
Sequence of Estrogen receptor (Homo sapiens) (P03372 whole entry, looked up): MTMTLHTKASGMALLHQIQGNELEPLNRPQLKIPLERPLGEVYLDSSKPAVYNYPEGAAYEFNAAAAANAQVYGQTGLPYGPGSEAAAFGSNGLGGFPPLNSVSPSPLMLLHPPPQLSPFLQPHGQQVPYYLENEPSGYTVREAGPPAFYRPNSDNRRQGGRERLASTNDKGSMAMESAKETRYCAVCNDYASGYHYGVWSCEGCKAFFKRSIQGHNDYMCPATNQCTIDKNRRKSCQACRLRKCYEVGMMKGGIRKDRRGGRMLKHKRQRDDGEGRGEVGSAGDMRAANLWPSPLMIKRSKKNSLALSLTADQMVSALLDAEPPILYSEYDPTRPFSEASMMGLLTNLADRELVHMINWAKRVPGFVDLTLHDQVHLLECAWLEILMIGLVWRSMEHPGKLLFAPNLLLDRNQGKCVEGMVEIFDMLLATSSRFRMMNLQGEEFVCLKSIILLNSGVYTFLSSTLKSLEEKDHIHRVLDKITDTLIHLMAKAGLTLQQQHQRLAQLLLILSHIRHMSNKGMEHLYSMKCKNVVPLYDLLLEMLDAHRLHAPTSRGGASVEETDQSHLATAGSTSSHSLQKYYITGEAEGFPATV
Sequence of Thyroid hormone receptor beta (Homo sapiens) (P10828 whole entry, looked up): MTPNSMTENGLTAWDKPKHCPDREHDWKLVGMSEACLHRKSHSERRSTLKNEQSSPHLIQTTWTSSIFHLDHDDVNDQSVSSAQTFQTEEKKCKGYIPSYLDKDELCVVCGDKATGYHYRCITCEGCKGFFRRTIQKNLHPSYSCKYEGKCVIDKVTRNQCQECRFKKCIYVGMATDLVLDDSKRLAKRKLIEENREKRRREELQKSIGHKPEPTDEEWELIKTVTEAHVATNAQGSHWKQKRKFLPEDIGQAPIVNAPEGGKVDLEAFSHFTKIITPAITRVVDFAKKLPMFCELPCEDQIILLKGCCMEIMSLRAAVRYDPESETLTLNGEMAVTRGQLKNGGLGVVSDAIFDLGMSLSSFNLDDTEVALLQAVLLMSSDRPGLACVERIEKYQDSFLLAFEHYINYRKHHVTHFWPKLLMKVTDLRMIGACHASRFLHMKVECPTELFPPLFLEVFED

Compound	Potency [1]	Potency [2]	max response [3]	Potency [4]	outcome [5]	max response [6]	Potency [7]	Potency [8]	max response [9]	max response [10]	activity change % (negative = inhibition) [11]	activation [12]	activation [13]	max response [14]	Potency [15]	max response [16]	max response [17]	Potency [18]	max response [19]	outcome [20]
COC(=O)c1c(Cl)nn(C)c1S(=O)(=O)NC(=O)Nc1nc(OC)cc(OC)n1	inactive	inactive	-24.6%	inactive	inactive	-3.44%	inactive	inactive	-1.74%	-14.3% (inactive)	-5.79% (inactive)	-0.555% (inactive)	-1.75% (inactive)	0.0687% (inactive)	inactive	-2.6% (inactive)	-3.18% (inactive)	inactive	1.48% (inactive)	inactive
CC(Cl)(Cl)C(=O)OCCOc1cc(Cl)c(Cl)cc1Cl	inactive	inactive	-5.22%	inactive	inactive	-6.02%	inactive	inactive	-16.7%	0.808% (inactive)		-0.345% (inactive)	1.95% (inactive)			2.91% (inactive)	-9.39% (inactive)	inactive	-0.3% (inactive)	
Cc1ccc(C(=O)c2ccccc2)cc1	inactive	inactive	-13.1%			0.662%	inactive		9.26%	-15.9% (inactive)	-19.1% (inactive)	3.79% (inactive)	-0.234% (inactive)			-0.957% (inactive)	-2.28% (inactive)	inactive	3.11% (inactive)	
COC(=O)c1cccc(C)c1S(=O)(=O)NC(=O)Nc1nc(OCC(F)(F)F)nc(N(C)C)n1	inactive	inactive	78.8%	inactive	inactive			inactive	-7.48%	-20.9% (inactive)	11.3% (inactive)		2.46% (inactive)	-1.42% (inactive)		-9.65% (inactive)	-5.64% (inactive)	inactive	-6.52% (inactive)	inactive
C=C(C)C(=O)OCCCCCCCCCCCCCCCC	inactive	inactive	-9.92%	inactive	inactive	-13%	inactive	inactive	-3.04%	-1.04% (inactive)	-5.63% (inactive)	-3.74% (inactive)	0.0765% (inactive)	-2.7% (inactive)		0.407% (inactive)		inactive	2.75% (inactive)	inactive
CC(C)(C)C(O)/C(=C\c1ccc(Cl)cc1)n1cncn1 (stereo not given)	inactive	inactive	-55.9%	inactive	inactive	16.3%	inactive		-0.493%	-24.9% (inactive)		-2.96% (inactive)	3.57% (inactive)	6.34% (inactive)	inactive	-4.78% (inactive)	-13.5% (inactive)	inactive		
